Reference: the supplement of paper PMC4840960
Counter-ions that a name gives are not always drawn.

These compounds were tested on E18 rat cortical neuron-glia co-culture (assay: myelination (MBP fiber length per Olig2+ nucleus), % of 1 µM DAPT response (DMSO = 0) (% of DAPT); higher = more myelination, active = 50 or more). Conditions: 5 µM; treatment time: 8 days (DIV5-DIV13).
Outline: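 Four 10X fields in each of duplicate wells were analysed after cultures were fixed in 4 % paraformaldehyde and immunostained for MBP and Olig2, with DAPI as the nuclear counterstain. The cultures were papain-dissociated primary E18 rat cortical co-cultures at 20,000 cells/well on poly-d-lysine/laminin 96-well plates, dosed with library compounds at 1 or 5 µM in myelination medium from DIV5 to DIV13. The myelination readout was continuous straight MBP fiber length per Olig2+ nucleus, with 0.1 % DMSO set to 0 and a 1 µM positive control set to 100.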
In the case of `NC(=O)c1cccnc1` [Niacinamide], the myelination is reported as -4.86 (inactive). For `CCOC(=O)C1=C(C)NC(C)=C(C(=O)OC)C1c1cccc([N+](=O)[O-])c1` (configuration not stated) [Nitrendipine], the myelination was 1.09 (inactive). In the case of `CC(C)NCC(O)COc1ccc(CCOCC2CC2)cc1` (configuration not stated) [Betaxolol], the myelination is reported as -10.5 (inactive). For `CNNCc1ccc(C(=O)NC(C)C)cc1` [Procarbazine], the myelination was -0.797 (inactive). Compound `NC(=O)N1c2ccccc2CC(=O)c2ccccc21` [Oxcarbazepine] has a myelination of 196. `CC1CNc2c(cccc2S(=O)(=O)N[C@@H](CCCNC(=N)N)C(=O)N2CC[C@@H](C)C[C@@H]2C(=O)O)C1` (some centres not stated) [Argatroban] was tested, and the myelination was -49.9 (inactive). With `C=C1/C(=C\C=C2/CCC[C@]3(C)[C@@H]([C@H](C)/C=C/[C@@H](O)C4CC4)CC[C@@H]23)C[C@@H](O)C[C@@H]1O` [Calcipotriene] the myelination was -82.7 (inactive). For `CC(C)(C#N)c1cc(Cn2cncn2)cc(C(C)(C)C#N)c1` [Anastrozole], the myelination was -11.9 (inactive). For `CC(C)[C@H]1CC[C@H](C(=O)N[C@H](Cc2ccccc2)C(=O)O)CC1` [Nateglinide], the myelination was -10.9 (inactive). `C[C@]12CC[C@@H]3c4ccc(OS(=O)(=O)O)cc4CC[C@H]3[C@@H]1CCC2=O` [Estrone sulfate] was tested, and the myelination was 5.79 (inactive). With `CC(C)(C)NC[C@H](O)COc1nsnc1N1CCOCC1` [Timolol] the myelination was -1.56 (inactive). With `COc1cc(C[C@@H](CO)[C@H](CO)Cc2ccc(O)c(OC)c2)ccc1O` [Secoisolariciresinol] the myelination was -8.85 (inactive).
